Here are results for 75 compounds from ChEMBL document CHEMBL4513216, “Probing the Open Global Health Chemical Diversity Library for Multistage-Active Starting Points for Next-Generation Antimalarials” (ACS Infect Dis, 2020).

Molecules are shown by their SMILES. In all, about 69,000 compounds went through this assay and about 8,600 (12%) showed an effect of 50% or more. This excerpt belongs to a sample that is enriched for strong results.

The subject of the test is Plasmodium berghei. Description: Screen against P. berghei liver stage (PbLuc), transformed with Luciferase, at 10uM. The test is classed as functional, HepG2. To be noted: tested at 10 uM.
Consider `Cc1ncc(CN2CCC(O)(c3ccccc3F)CC2)cn1`, for which the INHIBITION is -4.675%.

As to `COC(C(=O)N1CCN(Cc2noc(C)n2)CC1)c1ccccc1` (stereo not given), the INHIBITION came out at 53.8%.

As for `Cc1ccnn1CCNC(=O)C1CCN(S(=O)(=O)c2ccc(F)cc2)C1` (stereo not given), the INHIBITION was 41.2%.

As for `Cc1cc(C)c2[nH]c(C(=O)NCCN3CCOC3=O)c(C)c2c1`, the INHIBITION was 24%.

Consider `Cc1cc(N2CCC(n3cc(CN4CCNCC4)nn3)CC2)ccn1`, for which the INHIBITION is 49.9%.

With `COc1ccc(C[C@H]2CN(C(=O)c3cscn3)CC[C@@H]2OC)cc1`, the INHIBITION was found to be 22.3%.

Consider `O=C(NCC1CCOCC1)[C@@H]1C[C@@H]2[C@@H](CCN2Cc2nccs2)O1`, for which the INHIBITION was 21.1%.

In the case of `CCS(=O)(=O)N1CCCC2(COCCN(c3cnccn3)C2)C1` (stereo not given), the INHIBITION came out at 45.8%.

On to `N#Cc1ccc(N2CCC3(CCC(=O)N3Cc3ccncc3)CC2)nc1`, for which the INHIBITION turned out to be 43.9%.

As for `COc1cc(C#N)ccc1OCC(=O)NS(=O)(=O)c1cccnc1`, the INHIBITION amounted to 19.4%.

On to `CCc1ccccc1OCCNCCc1c[nH]cn1`, for which the INHIBITION amounted to 51.3%.

Regarding `Cc1cc(F)ccc1CNCCn1cccn1`, the INHIBITION was 30.1%.

As to `Cc1nc(CN2CCCn3cnc(COC(C)C)c3C2)cs1`, the INHIBITION was found to be 66%.

Turning to `Cc1cccc(C(=O)N2C[C@@H]3C(CC(=O)N4CCCC4)[C@@H]3C2)n1` (stereo not given in full), the INHIBITION is -2.35%.

Regarding `CCc1nc(-c2ccnc(N3CCNCC3)n2)no1`, the INHIBITION is on record as 29.6%.

With `CS(=O)(=O)CCCN(CCc1cccc(F)c1)C1CC1`, the INHIBITION is -22.3%.

With `CCC(C)N(C)CCNC(=O)c1ccccc1OCCOC` (stereo not given), the INHIBITION turned out to be 8.64%.

Regarding `CC(O)CN1CCN(C(=O)CN(C)c2ccc(C#N)cn2)CC1` (stereo not given), the INHIBITION is on record as 18.4%.

For `O=S1(=O)C[C@@H]2[C@H](C1)N(Cc1cc(F)cc(Cl)c1)CCN2CCO`, the INHIBITION came out at 58.5%.

Consider `CN(Cc1nccn1CC(F)(F)F)C(=O)c1cccc(C#N)c1`, for which the INHIBITION is 41.1%.

Consider `CCCn1ncc(CN2CCCC(C(=O)c3ccc(SC)cc3)C2)c1C` (stereo not given), for which the INHIBITION came out at 83.9%.

For the compound `Cc1ccc(OCC2CCCN(C(=O)Cn3ccccc3=O)C2)cc1` (stereo not given), the INHIBITION is 18.5%.

For the compound `COc1ccc(OC)c(C(C)Nc2ncnc3c2NC(=O)CN3)c1` (stereo not given), the INHIBITION was 24.2%.

Take `CCOc1cncc(N2CCCC2c2nnc3n2CCCCC3)n1` (stereo not given): the INHIBITION was determined as 24.2%.

`CCC[C@@H]1CN(C(=O)c2cc3ccccc3cc2O)C[C@H]1N(C)C`: the INHIBITION is listed as 51.5%.

Regarding `Cc1cnn(CC2CCCN2Cc2noc(C(C)C)n2)c1` (stereo not given), the INHIBITION is 25.6%.

Consider `CC(C)Cn1cncc1-c1nc2c([nH]1)CCCNC2=O`, for which the INHIBITION is recorded as -21.8%.

On to `Cn1cccc1C(=O)N1C[C@H]2CN(Cc3cccc(F)c3)C[C@H]2C1`, for which the INHIBITION is reported as 6.27%.

As for `CN1CCC2(CC1)CN(C(=O)c1cnccn1)Cc1ccccc12`, the INHIBITION is 18.3%.

For the compound `CC(C)Oc1ccc(CNC(=O)CN(C)S(C)(=O)=O)cc1F`, the INHIBITION is 13.375%.

As to `CCCS(=O)(=O)N1C[C@@H](Oc2ncccc2F)[C@H]2OCCC[C@H]21`, the INHIBITION amounted to 30.3%.

Consider `Cc1oc(-c2cccs2)nc1C(=O)N(C)C1(C#N)CCC1`, for which the INHIBITION is reported as -11.6%.

For the compound `Cc1ccc(N2CCCc3sc(C(=O)NCCC#N)nc32)nn1`, the INHIBITION is listed as 35.8%.

Regarding `Cc1nc(CO[C@@H]2CN(Cc3ccsc3)[C@@H]3COC[C@@H]32)cs1`, the INHIBITION is 14.1%.

For the compound `N#Cc1cccc(CN(CC(=O)N2CCCC2)CC2CCCO2)c1` (stereo not given), the INHIBITION is listed as -4.91%.

For `CNC(=O)C1CCCN(C(=O)c2ccccc2-n2cc(CN)cn2)C1` (stereo not given), the INHIBITION is 1.62%.

As for `CCN(Cc1noc(C2CC2)n1)C(=O)c1onc2ccccc12`, the INHIBITION was 48.1%.

Consider `O=C(N[C@@H]1CN(Cc2ccoc2)[C@@H]2CCCO[C@@H]21)C1CC1`, for which the INHIBITION is on record as 11.2%.

In the case of `CN(CC1COc2ccccc2O1)C(=O)C1=NN(C)C(=O)CC1` (stereo not given), the INHIBITION was 25.7%.

On to `Cc1cnn(Cc2cc(F)ccc2F)c1NC(=O)NC1CC1`, for which the INHIBITION is reported as 35.6%.

As for `CCOC(=O)NCCC(=O)NC(C)(C)c1ccc2c(c1)OCCO2`, the INHIBITION was -15.7%.

`Cc1cnc(N2Cc3cnn(Cc4ccc(F)cc4)c3C2)nc1N(C)C`: the INHIBITION is given as 77.6%.

Regarding `COCC1CC2(CCN(c3ccc(C)nn3)CC2)CN1C(C)C` (stereo not given), the INHIBITION was 16.8%.

For `CN(Cc1ccco1)C(=O)[C@H]1CSCN1C(=O)OC(C)(C)C`, the INHIBITION came out at 29.6%.

On to `Cn1ccc(CN2CC(Cc3nccc4cc[nH]c34)C2)n1`, for which the INHIBITION was 41.5%.

Take `CCc1nc(CN2CCCN(C(=O)Cc3cccs3)CC2)cs1`: the INHIBITION came out at 55.1%.

For the compound `Cc1nn(Cn2ccc(C(=O)N3CCCC3)n2)c(C)c1Cl`, the INHIBITION is listed as 7.92%.

On to `Cc1cc2c(N3CCC(N(C)Cc4nccs4)CC3)ncnc2s1`, for which the INHIBITION is given as 87.5%.

As to `COc1ccc(C)cc1-n1cnnc1CC1CCNCC1`, the INHIBITION was 64.6%.

For `CN1CCN(Cc2cccnc2)C2(CCN(C3CCOCC3)C2)C1=O` (stereo not given), the INHIBITION worked out at -33.9%.

`CCOCCC(=O)N1CCc2cccc(S(=O)(=O)N3CCOCC3)c2C1`: the INHIBITION came out at 53.9%.

In the case of `O=C(O)c1ccccc1-c1ccc(CN2CC(O)C2)cc1`, the INHIBITION is listed as -13.7%.

Turning to `Cc1ccc(N2CCC(c3cc(Cc4ccccc4)n[nH]3)CC2)nn1`, the INHIBITION came out at 20.9%.

For the compound `CC(O)(CNC(=O)c1cccnc1-n1cccn1)c1ccsc1` (stereo not given), the INHIBITION is on record as 61.1%.

With `Cc1cc(CNc2ccc(C(F)(F)F)cc2)no1`, the INHIBITION was 30.4%.

`CC1CCN(C(=O)[C@H]2C[C@@H]3CCN(CC4CCOCC4)C[C@@H]3O2)CC1`: the INHIBITION was 24.9%.

As for `Cc1cc(CN2CCCC(Cn3cncn3)C2)on1` (stereo not given), the INHIBITION is reported as 35.3%.

With `Oc1cc(C2CCCCN2C2CCCC2)nc(-c2ccncc2)n1` (stereo not given), the INHIBITION is on record as 16.5%.

In the case of `CC(C)Oc1ncccc1CNC(=O)N1CCC(n2cccc2)CC1`, the INHIBITION is given as -69%.

On to `CN(C)c1ccc(C(=O)N2CCC(c3cc4ncccc4[nH]3)CC2)cc1`, for which the INHIBITION came to 57.7%.

With `c1csc(COC[C@H]2CCC[C@]23CN(Cc2ccoc2)CCO3)n1`, the INHIBITION is 63.7%.

With `Cc1cc(C(=O)N2CCN(Cc3ccsc3)CC2)n(C)n1`, the INHIBITION came out at -3.2%.

For the compound `Cc1cnn(CC2CCCN2CC(=O)Nc2nccs2)c1` (stereo not given), the INHIBITION is listed as -12.1%.

On to `Cc1ccc(CN2CCN(C3CCSCC3)CC2CCO)o1` (stereo not given), for which the INHIBITION was 48%.

For `CC(=O)N1CCC2(CC1)c1ncc(-c3cccnc3)n1CCN2C`, the INHIBITION is 58.4%.

With `Cn1ccc(C(=O)N2C[C@@H]3OCCN(c4ncccn4)[C@@H]3C2)n1`, the INHIBITION is on record as 18.4%.

Take `Cc1noc([C@@H]2CCO[C@@H]3CCN(Cc4ccc(C)s4)C[C@@H]32)n1`: the INHIBITION came out at 53.2%.

As for `Cc1nc(NCCN2CCCC2=O)cc(C2CN(C(C)C)CCO2)n1` (stereo not given), the INHIBITION is on record as 25%.

As for `CC(C)(C)n1ncc(NCC(O)c2ccccc2C(F)(F)F)c(Cl)c1=O` (stereo not given), the INHIBITION stood at 82.2%.

With `CC(=O)N1CCC(C(=O)N2CCCC(Cc3cccc(C)n3)C2)CC1` (stereo not given), the INHIBITION worked out at -18.9%.

Regarding `CN(C)C(=O)c1cccnc1SCc1ccccc1C#N`, the INHIBITION was 1.61%.

As to `CNC(=O)c1ccc(OC)c(NCc2noc(-c3ccsc3)n2)c1`, the INHIBITION is on record as -48.5%.

For the compound `Cc1ccc([C@]2(O)CC[C@H]3CN(Cc4ccccc4F)C[C@H]32)nc1`, the INHIBITION was -18.2%.

`CC(C)COCCC(=O)NS(=O)(=O)c1ccc(Cl)s1`: the INHIBITION is listed as 62.4%.

Turning to `Oc1cc(C2CCCCN2Cc2cccs2)nc(-c2ccncc2)n1` (stereo not given), the INHIBITION is 19.25%.
